Assay outcomes deposited in PubChem BioAssay by National Center for Advancing Translational Sciences (NCATS).
Shown are actives, neighbours in structure and some others; about 2.1% of the full set was active somewhere.
aSyn yeast inh = qHTS of alpha-syn Inhibitors. Yeast expressing alpha-synuclein, growth rescue, BacTiter-Glo, 24 h. Potency, µM (top dose mostly 46.1 µM), for the others: at the highest dose growth rescue (activation), actives largely listed as activators. hit rate 0.14% among 370,000; note: % of control where 0% means no effect; nearly all actives have a fitted effect of over 65% in size
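Rescue of yeast growth: cells expressing toxic alpha-synuclein, induced in galactose at OD600 0.02, incubated with compound 24 h at 30 C. ATP luminescence quantified growth; inhibitors of toxicity appear as activators.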
Abeta rescue = qHTS for compounds that reverse cellular toxicity of Amyloid beta (A-beta) peptide in yeast: Primary Screen; yeast expressing A-beta42, growth rescue, OD600, 48 h; response scale: 0% DMSO, 100% iron-clioquinol control; Potency, µM (highest dose often 46.1 µM), hits mostly activators; hit rate 0.063% among 410,000; AID 1347071, 2019; note: nearly all actives have a fitted effect of over 55% in size
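Yeast A-beta toxicity model in growth medium with pinned compounds, 48 h at 30 C; growth read as absorbance at 600 nm. Normalized to FeCl3/clioquinol equimolar mix (positive) and DMSO (negative).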
FUS yeast rescue = qHTS for Suppressors of FUS Proteinopathy: Primary screen using FUS-linked yeast assay | S. cerevisiae FUS-expressing, growth rescue, OD600, 24 h | Potency, µM (doses to about 76.6 µM), most hits filed as activators | hit rate 0.24% among 390,000 | AID 1347120, 2019;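 note: plate controls were DMSO vehicle for no effect and reference control for full effect; nearly all actives have a fitted effect of over 55% in size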
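FUS-expressing yeast, raffinose-pregrown, induced in 2% galactose minimal medium at OD 0.005; compounds in a dilution series, 24hr at 30C. Growth restoration read as absorbance at 600 nm. CP55940 positive control, DMSO negative.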
TDP-43 yeast inh = qHTS of TDP-43 Inhibitors; TDP-43 expressing yeast growth rescue, BacTiter-Glo, 24 h; Potency, µM (top dose mostly 46.1 µM), inactives show at the top dose growth rescue (activation), hits mostly activators; hit rate 1.8% among 410,000; AID 652104, 2013; note: % of control where 0% means no effect; nearly all actives have a fitted effect of over 50% in size
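Galactose-induced TDP-43 yeast, OD600=0.02, compound pinned; 24 hr, 30 deg C; BacTiter-Glo luminescence for growth. Inhibitors of TDP-43 toxicity read as activators.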
* = called active by the depositor; i = inactive; ? = inconclusive; · = no result given; [ ] = remark or other dose. Calls come from the whole dose curve; as a rule, active = well fitted curve in the direction sought with a large enough effect; inconclusive = small, poorly fitted or top-dose-only effect, or another doubt; inactive = no such curve, though single readings can be large; an effect the other way counts as inactive or inconclusive. Potency is the fitted concentration of half-maximal effect.

SMILES	aSyn yeast inh	Abeta rescue	FUS yeast rescue	TDP-43 yeast inh
O=C(NC(=S)Nc1ccccc1N1CCCCC1)c1cccs1	-11.6%	i	i	?
Cc1cccc(CNC(=O)c2ccc3c(c2)N(C)CCS3)c1	15.2%	i	i	?
O=c1c2c3c(sc2nc2n1CCCS2)CCCC3	0.3%	i	i	17.8µM*
CCc1nc2ccc(C(=O)Nc3cccc(NS(C)(=O)=O)c3)cn2c1N(C)CCCc1ccccc1	-0.9%	i	i	0.0%
COc1ccc(NC(=O)Nc2ccc3c(c2)C(=O)N([C@H](C)CO)C[C@H](C)[C@@H](CN(C)Cc2ccc(Cl)c(Cl)c2)OCCCC[C@@H](C)O3)cc1	-2.0%	i	?	6.1%
CCOc1nc(NCCO)nc(NCCC2=CCCCC2)n1	-1.1%	i	i	2.0%
CCCCCc1nc2c(=O)n(C)c3ccccc3c2o1	-0.5%	i	i	?
CNc1nnc(C(F)(F)F)s1	3.3%	i	i	6.7%
Cc1nc2ccccc2nc1OCc1cccc(Cl)c1	4.7%	i	i	12.6µM*
Cc1ccc(C)c(S(=O)(=O)c2nnn3c2nc(NCc2ccc4c(c2)OCO4)c2sccc23)c1	·	i	i	6.0%
C/C=C/C1=CC(=O)C[C@H](c2ccc(Cl)cc2)C1	3.7%	i	i	12.6µM*
CCCCC(Sc1nc2cc3c(cc2c(=O)n1CCCC(=O)NCc1ccc2c(c1)OCO2)OCO3)C(=O)OCC (stereo not given)	·	i	i	-17.5%
Cc1ccc(N2CCN(C(=O)NCc3noc4ccc(C)cc34)CC2)c(C)c1	·	i	?	20µM*
COc1ccccc1N1CCN(C(=O)Nc2ccc([N+](=O)[O-])cc2)CC1	6.1%	i	i	14.1µM*
COc1ccccc1N1CCN(C(=O)c2ccc(-c3ccccc3)cc2)CC1	9.3%	i	i	17.8µM*
COC(=O)NC1c2ccccc2Oc2ccc(C)cc21 (stereo not given)	2.9%	i	i	12.6µM*
Fc1ccc(Nc2nnc(C(F)(F)F)s2)cc1	-6.9%	i	i	12.6µM*
COc1ccc(NC(=O)COc2ccc(S(=O)(=O)NC3CCCCC3)cc2)cc1OC	·	i	i	18.3%
O=C(COc1ccccc1Cl)Nc1nc2c(s1)CCCC2	·	i	i	11.2µM*
CCOc1ccc(Nc2nc(N)nc(CSC(=S)N3CCN(c4ccccc4)CC3)n2)cc1	13.4%	i	i	0.0%
Cc1ccccc1N(C)C(=O)CN1CCN(c2nc(-c3ccccc3)cs2)CC1	·	·	i	·
CCOC(=O)C1CCCN(C(=O)c2cc(-c3ccccc3)cs2)CC1 (stereo not given)	-4.9%	i	i	17.8µM*
CCOc1cc(-c2ccc(OC(=O)c3ccc(C)cc3)c(OC)c2)cc(=O)c2c(C)oc(C)c12	·	i	?	17.8µM*
O=C(Nc1cnc(N2CCN(c3ccccc3)CC2)c(C(=O)O)c1)c1cccs1	·	i	i	25.0%[9.22 µM]
COc1ccc2oc(C(=O)N3CCCc4ccccc43)c(C)c2c1	-15.2%	i	i	15.8µM*
SMILES	aSyn yeast inh	Abeta rescue	FUS yeast rescue	TDP-43 yeast inh
O=C(c1cc([N+](=O)[O-])ccc1Cl)N1CCN(c2ccccc2)CC1	4.9%	i	i	7.94µM*
O=c1[nH]c(=S)[nH]c2c1C(c1ccccc1)OC(C1CCCCC1)C2 (stereo not given)	-0.4%	i	i	0.0%
NC(=O)c1cccc(-c2ccnc3c2CC(C(=O)Nc2cccc(C(F)(F)F)c2)O3)c1 (stereo not given)	-3.0%	i	i	5.3%
CCCCN(CCCC)C1=C(C(=O)c2ccccc2)N(CC)S(=O)(=O)c2ccccc21	?	?	i	?
CC1(C(=O)N2CCN(c3ccccc3)CC2)CC1(Cl)Cl (stereo not given)	3.4%	i	i	·
COc1ccc(CNc2cc(-c3ccc(OC)cc3)nc3nncn23)cc1	·	i	i	14.1µM*
COc1ccc(C2=CC3=C(Br)C(=O)C(C)(OC(=O)c4ccc(Cl)nc4)C(=O)C3=CO2)cc1 (stereo not given)	-14.7%	i	i	14.1µM*
COC(=O)[C@]12C[C@H](CC(=O)N3CCCC3)C(=O)N(CCc3ccc(OC)c(OC)c3)C1=C[C@H](C(C)(C)C)O[C@@H]2C	·	·	i	·
COc1cc2c(NC3CCN(C)CC3)nc(N3CCCN(C)CC3)nc2cc1OCC1CCCCN1 (stereo not given)	9.5%	·	·	·
CC(C)(CC(=O)NCc1ccc(Cl)cc1Cl)CC1=NS(=O)(=O)c2ccccc2N1	·	i	i	-9.6%
COc1ccc(NC(=O)c2cc(-c3ccc(F)cc3OC)n[nH]2)c(OC)c1	-7.1%	i	i	20.2%
Cc1ccc(CSc2cn(CC(=O)N3CCCC3)c3ccccc23)cc1	·	i	?	22.4µM*
COc1ccc(CC(=O)NCC(c2cccs2)S(=O)(=O)c2ccc(C)cc2)cc1 (stereo not given)	·	i	i	-20.5%
O=C(Nc1cc(Cl)cc(Cl)c1)c1ccc(F)c(S(=O)(=O)N2CCCC2)c1	·	i	i	17.8µM*
COc1cccc(C(=O)NC2CCN(C(=O)N3c4ccccc4Sc4ccccc43)CC2)c1	-13.6%	i	?	?
Cc1cccc(Cc2c(C)nc3c(C(=O)NCc4ccco4)cnn3c2C)c1	10.4%	i	12.6µM*	5.2%
Cc1nc2ccccc2n1C(=O)c1ccccc1[N+](=O)[O-]	-0.9%	i	·	20µM*
COC(=O)c1ccc(CSc2nnc(CS(=O)Cc3ccc(Br)cc3)n2-c2ccccc2)cc1 (stereo not given)	25.5%	i	·	25.1µM*
O=C(CSc1nnc(-c2cc3ccccc3cc2O)n1Cc1ccco1)N1CCc2ccccc2C1	8.7%	i	15.8µM*	-19.6%
